The sample as a whole holds a higher share of hits than the screen did.
NSD2 inh: blocks human NSD2 histone methyltransferase activity | 44,000 tested, 0.07% active | inhibition, % at 12.5 µM | NSD2-SET H3K36me1 DELFIA fluorescence, biochemical; in the data active = inhibition above about 54%, passing the limit was not always enough;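 note: inhibitors reduce the monomethyl H3K36 fluorescence signal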
Target sequence (O96028 whole entry, looked up): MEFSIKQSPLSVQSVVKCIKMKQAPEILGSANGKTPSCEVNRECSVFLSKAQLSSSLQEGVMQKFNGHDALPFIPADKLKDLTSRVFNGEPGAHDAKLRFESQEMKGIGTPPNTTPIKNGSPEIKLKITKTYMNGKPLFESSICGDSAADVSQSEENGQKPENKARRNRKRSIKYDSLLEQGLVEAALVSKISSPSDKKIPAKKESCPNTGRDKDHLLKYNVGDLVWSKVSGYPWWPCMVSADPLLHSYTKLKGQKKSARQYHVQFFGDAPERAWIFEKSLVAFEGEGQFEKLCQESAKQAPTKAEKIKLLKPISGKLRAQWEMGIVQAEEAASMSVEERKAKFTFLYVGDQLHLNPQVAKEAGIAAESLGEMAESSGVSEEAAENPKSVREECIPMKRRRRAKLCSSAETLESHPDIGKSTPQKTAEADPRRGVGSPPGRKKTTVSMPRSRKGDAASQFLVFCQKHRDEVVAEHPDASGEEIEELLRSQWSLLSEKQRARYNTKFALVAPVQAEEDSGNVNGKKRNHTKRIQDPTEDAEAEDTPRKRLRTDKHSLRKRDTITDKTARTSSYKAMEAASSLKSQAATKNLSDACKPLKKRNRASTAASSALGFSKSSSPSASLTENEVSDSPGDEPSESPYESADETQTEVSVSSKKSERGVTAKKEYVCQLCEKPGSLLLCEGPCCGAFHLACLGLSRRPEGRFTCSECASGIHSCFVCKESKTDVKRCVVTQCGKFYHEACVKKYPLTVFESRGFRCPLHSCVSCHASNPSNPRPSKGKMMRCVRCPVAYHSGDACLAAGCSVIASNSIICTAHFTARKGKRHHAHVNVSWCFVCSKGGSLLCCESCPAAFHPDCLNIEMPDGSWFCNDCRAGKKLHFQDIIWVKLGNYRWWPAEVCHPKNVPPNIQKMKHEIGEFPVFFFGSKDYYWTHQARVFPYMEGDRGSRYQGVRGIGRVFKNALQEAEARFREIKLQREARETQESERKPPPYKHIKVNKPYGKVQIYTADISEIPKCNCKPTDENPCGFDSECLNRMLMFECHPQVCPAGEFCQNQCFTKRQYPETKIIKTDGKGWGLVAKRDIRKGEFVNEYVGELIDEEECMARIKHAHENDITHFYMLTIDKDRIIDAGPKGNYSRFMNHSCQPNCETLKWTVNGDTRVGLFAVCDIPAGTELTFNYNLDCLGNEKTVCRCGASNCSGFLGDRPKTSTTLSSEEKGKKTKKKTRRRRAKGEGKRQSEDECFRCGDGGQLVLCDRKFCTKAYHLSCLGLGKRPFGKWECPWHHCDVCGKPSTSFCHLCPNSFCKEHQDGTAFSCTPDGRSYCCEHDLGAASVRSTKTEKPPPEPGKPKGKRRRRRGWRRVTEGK
The depositor's hits bear a star.

For COc1ccc(-c2cn(CCNC(=O)[C@H](Cc3ccccc3)NS(=O)(=O)c3ccc(C)cc3)nn2)cc1OC the results were NSD2 inh 8.
Screening CC1(C)CC[C@]2(C(=O)O[C@@H]3O[C@H](CO)[C@@H](O)[C@H](O)[C@H]3O)CC[C@]3(C)C(=CCC4[C@@]5(C)C[C@@H](O)[C@H](O)[C@@](C)(CO)C5[C@H](O)C[C@]43C)C2C1 (some centres not stated) returned NSD2 inh 17.
For Cc1ccc(S(=O)(=O)Nc2cccc3c2O[C@H](CN(C)C(=O)Nc2ccc4c(c2)OCO4)[C@@H](C)CN([C@H](C)CO)C3=O)cc1 the results were NSD2 inh 4.
O=C(CCCCCC(=O)Nc1ccccc1O)N/N=C/c1cccc(C(=O)O)c1 was read as NSD2 inh -5.
For CC(C)NC(=O)N(C)C[C@@H]1Oc2cc(C3=CCCC3)ccc2S(=O)(=O)N([C@H](C)CO)C[C@@H]1C the results were NSD2 inh -4.
For COc1ccc(NC(=O)Nc2ccc3c(c2)C(=O)N([C@H](C)CO)C[C@@H](C)[C@H](CN(C)C(=O)c2ccccc2)OCCCC[C@@H](C)O3)cc1 the results were NSD2 inh -2.
`CC(C)CC#Cc1ccc2c(c1)O[C@@H](CN(C)C(=O)CN(C)C)[C@H](C)CN([C@@H](C)CO)S2(=O)=O` gave NSD2 inh -7.
Screening COCC(=O)N(C)C[C@@H]1Oc2ncc(-c3cccc(OC)c3)cc2C(=O)N([C@@H](C)CO)C[C@H]1C returned NSD2 inh 24.
`C[C@H](CO)N1C[C@H](C)[C@@H](CN(C)C(=O)C2CCCCC2)Oc2cc(-c3cncnc3)ccc2S1(=O)=O` gave NSD2 inh 0.
`CC(=O)O[C@@H]1CC2C(C)(C)C(=O)C3OC3[C@]2(C)C2CC[C@@]3(C)[C@H](c4ccoc4)OC(=O)C4OC43[C@@]21C` (some centres not stated) gave NSD2 inh -2.
Screening C[C@H]1CCCCO[C@H](CN(C)C)[C@@H](C)CN([C@@H](C)CO)C(=O)c2cc(NC(=O)c3ccccc3)ccc2O1 returned NSD2 inh 2.
`CC1(C)CC[C@]2(C(=O)O[C@@H]3O[C@H](CO)[C@@H](O)[C@H](O)[C@H]3O)CC[C@]3(C)C(=CCC4[C@@]5(C)C[C@@H](O)[C@H](O)C(C)(C)C5CC[C@]43C)C2[C@@H]1O` (some centres not stated) gave NSD2 inh 26.
For C[C@H]1CN([C@@H](C)CO)C(=O)c2cccc(NC(=O)C3CCOCC3)c2O[C@H]1CN(C)C(=O)Nc1ccc2c(c1)OCO2 the results were NSD2 inh 2.
For CC(C)CC(=O)c1c(O)cc(O)cc1OC1OC(COC(=O)c2cc(O)c(O)c(O)c2)C(O)C(O)C1O (configuration not stated) the results were NSD2 inh 52*.
`Cc1noc(C)c1S(=O)(=O)Nc1ccc2c(c1)CC(=O)N([C@@H](C)CO)C[C@H](C)[C@@H](CN(C)Cc1ccncc1)O2` gave NSD2 inh 9.
CCCNC(=O)N(C)C[C@H]1Oc2cc(-c3ccc(C)cc3)ccc2S(=O)(=O)N([C@H](C)CO)C[C@@H]1C was read as NSD2 inh -2.
Screening O=C(C[C@@H]1C=C[C@@H](NC(=O)CCN2CCCCC2)[C@H](CO)O1)Nc1ccc(-c2ccccc2)cc1 returned NSD2 inh -3.
COc1ccc(/C=N/NC(=O)CCCCCCC(=O)Nc2ccccc2O)cc1O was read as NSD2 inh -2.
C[C@@H]1CN([C@H](C)CO)S(=O)(=O)c2ccc(C#CC3(O)CCCC3)cc2O[C@H]1CN(C)C(=O)Cc1ccccc1 was read as NSD2 inh 7.
Screening Cc1noc(C)c1NC(=O)N(C)C[C@H]1OCCCC[C@H](C)Oc2ccc(NC(=O)C3CCCCC3)cc2C(=O)N([C@H](C)CO)C[C@@H]1C returned NSD2 inh 4.
Screening Cc1cc(C#N)c2c(C)ccc(C(C)C)cc1-2 returned NSD2 inh 6.
Screening COc1ccc(S(=O)(=O)N(C)C[C@H]2OCCCC[C@H](C)Oc3ccc(NC(=O)CCC(F)(F)F)cc3C(=O)N([C@H](C)CO)C[C@H]2C)cc1 returned NSD2 inh -2.
Screening COc1ccc(C#Cc2ccc3c(c2)O[C@@H](CN(C)C(=O)c2ccccn2)[C@H](C)CN([C@H](C)CO)S3(=O)=O)cc1 returned NSD2 inh 2.
`COCC(=O)N(C)C[C@H]1Oc2cc(C3=CCCCC3)ccc2S(=O)(=O)N([C@@H](C)CO)C[C@@H]1C` gave NSD2 inh 1.
Screening CSc1nn(C)c2cnn(C)c(=O)c12 returned NSD2 inh -7.
Screening CC(C)=CCc1cc(O[C@@H]2O[C@H](CO)[C@@H](O)[C@H](O)[C@H]2O)cc(CC=C(C)C)c1C(O)C(=O)O (some centres not stated) returned NSD2 inh 61*.
C[C@H]1CN([C@@H](C)CO)C(=O)c2cc(-c3ccccc3F)cnc2O[C@H]1CN(C)C was read as NSD2 inh -32.
For C[C@H]1CN([C@@H](C)CO)C(=O)c2cccc(NC(=O)C3CCOCC3)c2O[C@H]1CN(C)S(=O)(=O)c1ccc(F)cc1 the results were NSD2 inh 6.
Cc1ccc(S(=O)(=O)N(C)C[C@@H]2OCCCC[C@H](C)Oc3ccc(NS(=O)(=O)c4ccc(Cl)cc4)cc3C(=O)N([C@@H](C)CO)C[C@H]2C)cc1 was read as NSD2 inh -3.
`COc1ccc(S(=O)(=O)Nc2cccc3c2O[C@@H](CN(C)Cc2ccc(Oc4ccccc4)cc2)[C@@H](C)CN([C@H](C)CO)C3=O)cc1` gave NSD2 inh 2.
C[C@@H]1CN([C@@H](C)CO)C(=O)c2cccc(NC(=O)Nc3cccc4ccccc34)c2O[C@H]1CN(C)S(=O)(=O)c1cccs1 was read as NSD2 inh -4.
COc1ccc(S(=O)(=O)Nc2ccc3c(c2)[C@@H]2C[C@H](CC(=O)NCC4CC4)O[C@@H](CO)[C@@H]2O3)cc1 was read as NSD2 inh 3.
Screening O=C(OCc1ccccc1O[C@@H]1O[C@H](CO)[C@@H](O)[C@H](O)[C@H]1O)c1c(O)cccc1O[C@@H]1O[C@H](CO)[C@@H](O)[C@H](O)[C@H]1O returned NSD2 inh 3.
CC(C)NC(=O)Nc1cccc2c1O[C@H](CN(C)Cc1ccc(Oc3ccccc3)cc1)[C@H](C)CN([C@H](C)CO)C2=O was read as NSD2 inh -1.
C[C@H]1CN([C@@H](C)CO)S(=O)(=O)c2ccc(C#CCN(C)C)cc2O[C@@H]1CN(C)C(=O)C1CC1 was read as NSD2 inh -6.
For COc1cc(C(=O)OCC2(O)COC(OCC3OC(Oc4c(OC)cc(CO)cc4OC)C(O)C(O)C3O)C2O)cc(OC)c1O (configuration not stated) the results were NSD2 inh 20.
Screening Cc1ccc(-c2cnc3c(c2)C(=O)N([C@@H](C)CO)C[C@@H](C)[C@@H](CN(C)C(=O)c2ccccc2)O3)cc1 returned NSD2 inh -5.
Screening O=C(CCCCCC(=O)Nc1ccccc1O)N/N=C/c1ccccc1OCCO returned NSD2 inh -1.
For C[C@H]1CN([C@@H](C)CO)C(=O)c2cc(NS(=O)(=O)c3cccs3)ccc2O[C@@H]1CN(C)C(=O)NC1CCCCC1 the results were NSD2 inh 7.
Screening OC[C@H]1O[C@@H](Oc2ccc3c(c2)OC[C@H]2c4cc5c(cc4O[C@@H]32)OCO5)[C@H](O)[C@@H](O)[C@@H]1O returned NSD2 inh 68*.
